Compound activity deposited in PubChem by several laboratories.
Most compounds without a hit are left out; they make up all but 1.5% or so of the library.
V-ATPase pHluor = regulators of yeast V-ATPase proton transport; S. cerevisiae, pHLuorin cytosolic pH fluorescence; response, % at 10 µM; actives 0.37% (n = 350,000); in the data active means response mostly above about 7.3%, no sharp cut-off; inactive means mostly below about 5.4%; further: actives read high
NTR1 agonist = agonists of human neurotensin receptor NTR1; NTR1-U2OS beta-arrestin-GFP spot imaging, agonist mode; activation, % at 20 µM; actives 0.17% (n = 330,000);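 active means activation at or above 40% of the spot to cytoplasm intensity ratio, with at least 20 cells analyzed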;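 further: 0% = DMSO without peptide and 100% = 100 nM NTR1 peptide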
Target sequence (P30989 whole entry, looked up): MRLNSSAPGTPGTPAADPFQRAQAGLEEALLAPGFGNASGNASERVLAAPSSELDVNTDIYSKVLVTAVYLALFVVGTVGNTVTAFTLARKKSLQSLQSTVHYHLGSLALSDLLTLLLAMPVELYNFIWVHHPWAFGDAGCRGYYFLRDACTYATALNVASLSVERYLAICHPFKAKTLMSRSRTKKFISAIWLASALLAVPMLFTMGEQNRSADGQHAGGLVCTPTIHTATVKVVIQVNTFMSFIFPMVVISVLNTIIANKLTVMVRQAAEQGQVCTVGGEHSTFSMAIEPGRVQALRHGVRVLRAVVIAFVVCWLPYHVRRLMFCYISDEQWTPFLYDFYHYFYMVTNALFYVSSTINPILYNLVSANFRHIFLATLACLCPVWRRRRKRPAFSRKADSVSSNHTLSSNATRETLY
CRFBP-R2 agonist = agonists of human CRF-binding protein/CRF-R2 receptor complex | HEK293 CRF-R2/CRF-BP, calcium dye fluorescence (FLIPR); percent of saturating CRF peptide response | activation, % at 13.2 µM | actives 0.46% (n = 350,000) | AID 588473;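 active means activation of at least 50%, plus an integration ratio under a set limit after plate pattern correction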;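 further: plate controls were neutral control wells without compound for no effect and CRF at EC100 for full effect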
CRFR2-BP antag = CRF-BP/CRF-R2 complex antagonism; HEK293 CRF-R2/CRF-BP, CRF-induced calcium fluorescence; inhibition, % at 11.8 µM; actives 0.59% (n = 350,000);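 active means inhibition of the ligand-induced calcium signal above about 50% at the single tested concentration, limit read from the data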
VATPase regulator = regulators of yeast V-ATPase proton transport; actives 2% (n = 980); S. cerevisiae pHLuorin cytosolic pH; response, % at 10 µM; AID 602197; shares compounds with V-ATPase pHluor; in the data active means response above about 24%;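 further: plate controls were vehicle wells for no effect and positive control wells for full effect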
The depositor's hits bear a star; nt = no result given.

SMILES	V-ATPase pHluor	NTR1 agonist	CRFBP-R2 agonist	CRFR2-BP antag	VATPase regulator
O=C(COC(=O)COc1ccc(Br)cc1)NC1CCS(=O)(=O)C1 (stereo unspecified)	0.8	nt	-1.2	-13.2	nt
C=CCNCCOc1c(C)cc(C)cc1Cl	7.7*	-1.6	-5.5	-5.0	2.7
O=C(Nc1cccc(F)c1)/C(=C/c1ccco1)NC(=O)c1ccco1	-1.5	-0.5	1.8	7.3	nt
O=C(Nc1cccc(C(F)(F)F)c1)c1cccnc1N1CCN(c2ccccc2)CC1	12.3*	4.6	-3.9	9.0	-2.3
CCOc1ccc(NC(=O)CSc2nc(N3CCOCC3)nc(N3CCOCC3)n2)cc1	8.7*	-0.7	-0.8	13.4	0.6
Cc1nnc(NC(=O)c2ccc3ccccc3c2)s1	-1.4	-0.8	-0.7	-28.5	nt
COc1ccc(C(=O)CNc2ccccc2C#N)cc1	9.3*	0.9	0.2	-3.1	2.1
CC(Oc1cccc2cccnc12)C(=O)N/N=C/c1ccccc1 (stereo unspecified)	1.1	-1.8	-0.7	4.7	nt
COCCCn1c(C(=O)NCCN2CCOCC2)cc2c(=O)n3cccc(C)c3nc21	8.2*	0.3	0.1	3.6	7.0
Cc1ccc(NC(=O)CN(C)S(=O)(=O)c2ccc3c(c2)n(C)c(=O)c(=O)n3C)cc1	-2.7	0.9	-1.0	0.9	nt
CC(=O)Nc1nc(N2C(=O)c3ccccc3C2=O)n(-c2ccccc2)n1	7.0*	-0.6	-1.2	14.7	-0.9
C=CC[C@@H](CC(=O)N(CCO)Cc1ccccc1)C(=O)N[C@@H](C)COC(=O)[C@@H](CC=C)CC(=O)OC(C)(C)C	13.6*	-1.2	-2.5	1.2	4.7
Nc1nc(NCc2ccco2)nc(N2CCCCCC2)c1[N+](=O)[O-]	22.6*	11.4	0.1	-82.1	1.2
CCc1cc2c(SCc3nc4sc(C(C)=O)c(C)c4c(=O)[nH]3)ncnc2s1	-0.4	5.2	4.0	13.1	nt
O=C(CC(c1ccccc1)c1ccccc1O)NCc1ccco1 (stereo unspecified)	-3.9	-0.1	-2.4	6.2	nt
Cn1ncc2c(Nc3ccc(Br)cc3)nc(Nc3ccc(Br)cc3)nc21	1.4	30.6	1.2	-23.7	nt
CC(C)Cn1c(N)c(C(=O)COC(=O)C2CC(=O)N(Cc3ccccc3Cl)C2)c(=O)n(C)c1=O (stereo unspecified)	-0.4	0.7	-0.9	1.3	nt
CC(=O)Nc1ccc(S(=O)(=O)NNC(=O)COc2ccc(Cl)cc2Cl)cc1	13.4*	-0.4	-0.4	5.4	4.1
CC1CC(C)CN(CCCNC(=O)c2ccc3c(c2)NC(=O)CS3)C1 (stereo unspecified)	0.0	1.3	0.3	-5.2	nt
CCCN(C(=O)COc1ccc(C(C)=O)cc1OC)C1CCS(=O)(=O)C1 (stereo unspecified)	10.2*	-3.2	0.6	-6.9	-5.3
Cc1nn(-c2nnc(NC3CCCCC3)nn2)c(C)c1Br	0.1	2.1	-0.1	-26.6	nt
Cn1nnnc1Sc1c(Cl)cccc1[N+](=O)[O-]	7.8*	-0.1	1.3	-7.7	2.7
COc1ccc(C2c3sc(=O)[nH]c3SCC2C(N)=O)cc1 (stereo unspecified)	-0.8	1.0	2.6	-7.9	nt
C/C(=N\O)C(C)(C)Nc1cccc(Br)c1	15.6*	-0.5	-3.8	-5.0	3.9
Cc1cc(NC(=O)CCC(=O)N(CC(=O)NC2CCCC2)Cc2ccc3c(c2)OCO3)no1	9.7*	1.6	0.3	14.5	-1.2
SMILES	V-ATPase pHluor	NTR1 agonist	CRFBP-R2 agonist	CRFR2-BP antag	VATPase regulator
O=C1/C(=C/C=C/c2ccccc2)Oc2c1ccc(O)c2CN1CCN(CCO)CC1	-3.6	-0.8	17.9	-13.8	nt
CCNC(=O)/C(C#N)=C/c1c(N2CCN(c3ccc(OC)cc3)CC2)nc2c(C)cccn2c1=O	14.1*	4.9	0.5	-49.9	1.0
CSc1nc2cc(S(=O)(=O)N3CCOCC3)ccc2s1	18.7*	0.6	1.5	10.0	-0.3
CCOc1ccc(-n2c(SCC(=O)NCc3ccco3)nc3ccccc3c2=O)cc1	1.2	2.0	0.8	-7.7	nt
O=C(O)CCN1C(=O)C2C3CC(C2C1=O)C1C(c2ccccc2)c2sc(=O)n(-c4ccccc4)c2SC31 (stereo unspecified)	9.2*	0.1	-1.4	-0.5	3.0
Brc1ccc(CNc2cc3c(cc2Br)OCCO3)cc1	-0.8	4.1	1.6	0.9	nt
COc1ccc(Nc2ncnc3c2cnn3-c2ccccc2)cc1OC	11.0*	0.0	0.2	5.6	5.1
Cc1ccc(C(C2=C(O)CC(C)(C)CC2=O)C2C(=O)CC(C)(C)CC2=O)s1 (stereo unspecified)	2.2	5.1	1.0	-7.0	nt
O=C(COC(=O)CSc1ccc2ccccc2c1)Nc1ccccc1OC(F)F	10.9*	1.6	2.8	1.4	-0.9
O=C(O)c1ccc(/C=N/N2CCN(C3c4ccccc4-c4ccccc43)CC2)cc1	19.5*	-0.3	-6.0	17.2	46.3*
COC(=O)N/N=C/c1cccs1	-0.2	3.6	3.2	4.6	nt
Cc1snc(S(=O)(=O)/C(C#N)=N/Nc2cccc(C(F)(F)F)c2)c1C#N	24.6*	-0.3	4.4	21.1	-4.0
Cc1ccccc1C(=O)Nc1ccc(N(C)C)c2ccccc12	1.1	-0.3	-2.0	28.6	nt
COC(=O)CCCC1=CC2=C(c3ccccc3)C(=O)C(C)(OC(=O)C3CCCC3)C(=O)C2=CN1CCN1CCOCC1 (stereo unspecified)	2.4	0.6	0.7	2.7	nt
CN(C)CCCN(C(=O)c1ccc2c(c1)CCCC2)c1nc2ccc(F)cc2s1	19.1*	6.1	10.2	-175.9	0.4
COc1ccc(CCCC(=O)N/N=C\c2cccs2)cc1	8.6*	1.3	1.6	-27.6	-1.1
CCCCCOc1ccc2oc(=O)c3c(c2c1)CCCN3C(=O)CN1CCCC(C(=O)OCC)C1 (stereo unspecified)	12.9*	3.2	0.2	14.6	2.0
Cn1c2c(c(=O)n(C)c1=O)C(C(F)(F)F)(C(F)(F)F)N=C(c1ccccc1Cl)N2	-0.4	0.0	23.8	-8.1	nt
Cc1ccc(N2CCN(S(=O)(=O)N3CCCCC3)CC2)cc1C	10.7*	2.6	-1.1	-3.2	1.9
CC[C@@H](C(=O)[C@@H](C)[C@@H](O)[C@H](C)[C@@H]1O[C@@H]([C@@H](CC)C(=O)O)CC[C@@H]1C)[C@H]1O[C@]2(C=C[C@@H](O)[C@]3(CC[C@@](C)([C@H]4CC[C@](O)(CC)[C@H](C)O4)O3)O2)[C@H](C)C[C@@H]1C	-2.9	nt	2.6	4.9	nt
O=C(Nc1nnc(-c2ccccc2Cl)o1)c1ccco1	11.3*	0.9	0.5	10.3	0.6
CCOc1ccc(C(=O)n2cc(C(=O)OC)c3ccccc32)cc1	-2.3	2.5	5.2	12.7	nt
CS(=O)(=O)c1ccc2nc(NC(=O)CCNC(=O)c3ccc(Cl)cc3)sc2c1	-1.7	-1.1	-1.4	-21.3	nt
Cc1ccc(NC(=O)CS(=O)Cc2nc(-c3ccc(C)cc3)oc2C)cc1 (stereo unspecified)	10.6*	-0.7	-3.5	5.1	3.4
NC(=O)C1=CC2C3C=CC2(O)C(=O)OC3O1 (stereo unspecified)	4.6	nt	-2.9	23.4	nt
Cc1c(C)n2c3c(cccc13)CC2	6.0*	-0.3	-1.1	0.1	0.9
Cc1ccc(Nc2nc3ccccc3c(=O)[nH]2)cc1C	11.2*	1.7	22.7	-67.6	-0.7
CCN1CCN(CCCNC(=O)Cn2nc(C)n3nc(-c4ccccc4)cc3c2=O)CC1	18.8*	0.7	0.8	-4.1	2.3
Cc1ccc2nc3c(cc(C(=O)NCc4ccco4)c(=N)n3C3CCCC3)c(=O)n2c1	2.9	4.5	nt	nt	nt
